A short description of this test: NCI Yeast Anticancer Drug Screen. Data for the mgt1 strain (AID 153). The note with it: S. cerevisiae mgt1 mutant growth inhibition, hits give high values. The method, then: Growth inhibition of yeast strains with defined genetic alterations is measured as a screen for potential anti-cancer activity. Selected strains with alterations in DNA damage repair or cell cycle control were exposed to compounds and growth inhibition was measured relative to vehicle treated controls. The strain used in this assay is mgt1

The panel holds about 79,000 compounds, 15% with a hit somewhere; the sample as a whole holds those more often. A number with no mark means an inactive call. The source made the active and inactive calls. Cut-off read from the data, not from the text of the source: active = growth inhibition above about 70%; inactive = the rest.

As for `Cc1ccc(C(C)C)c(C(=C2C=CC(=[N+](C)C)C=C2)c2c(C(C)C)ccc(C)c2O)c1O`, the growth inhibition was -2% (at 1.2 µM); 0% (at 3.7 µM); 98% (active) (at 11.0 µM); 94% (active) (at 33.0 µM); 85% (active) (at 100.0 µM).
Taken in the same sequence, the figures for `O=C1C=CC(=Nc2ccc3c(c2)Cc2cc(Cl)ccc2-3)O1` were 2%, 20%, 68%, 99% (active) and 99% (active).
Taken in the same sequence, the figures for `Nc1c([N+](=O)[O-])cc2c3c(cccc13)CC2` were 5%, 18%, 31%, 22% and 39%.
As for `COc1cc(C(C)C(C(=O)O)C(=O)C(=O)O)cc(OC)c1OC` (stereo not given), the growth inhibition runs as follows: (at 1.2 µM) 1%; (at 3.7 µM) 2%; (at 11.0 µM) 2%; (at 33.0 µM) 1%; (at 100.0 µM) 21%.
With `COc1ccc(/C(=N/O)c2ccccc2C2=Nc3ccccc3C(NCc3ccccc3)O2)cc1C` (stereo not given), the growth inhibition is -2% (at 1.2 µM); -3% (at 3.7 µM); -1% (at 11.0 µM); 31% (at 33.0 µM); 97% (active) (at 100.0 µM).
Taken in the same sequence, the figures for `CCN(CC)c1ccc(N=Nc2cc(S(=O)(=O)O)ccc2O)c(O)c1` were 3%, -9%, 4%, 9% and 27%.
Taken in the same sequence, the figures for `CC[N+]1(C)CCC(O)(/C=C/c2ccc(Cl)c(Cl)c2)C(C(=O)/C=C/c2ccc(Cl)c(Cl)c2)C1` (stereo not given) were 7%, 72% (active), 99% (active), 99% (active) and 99% (active).
Taken in the same sequence, the figures for `CCOc1ccccc1N1C(=O)CC(Sc2ccccc2N)C1=O` (stereo not given) were 3%, -10%, -13%, -5% and 1%.

The values above are taken from PubChem BioAssay (NCI).
